These results are taken from PubChem BioAssay (NCI).

Among the test systems are NCI-H23 lung; NCI-H226 lung; NCI-H322M lung; HOP-62 NSCLC; NCI-H460 lung; NCI-H522 lung; A549/ATCC NSCLC; 786-0 renal; COLO 205 colon; DU-145 prostate; K-562 leukemia; MALME-3M melanoma; MDA-MB-231 breast; RXF 393 renal; SF-268 CNS; SF-295 CNS; SF-539 CNS; UACC-257 melanoma; M14 melanoma; HOP-92 NSCLC.
Holding throughout (assay): NCI-60 one-dose screen, 48 h (100 = growth as untreated, 0 = no growth, -100 = all killed)
Details in all cases: 10 µM

This is part of a sample that, as a whole, favours compounds with a hit. Of some 83,000 tested, about 20% had one in any assay.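 For each line, cells grew in 96-well plates with the test compound present at a single concentration for 48 hours.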 Values without a mark were called inactive. Active and inactive are the calls of the source. The calls were made as follows: active = growth percent below 10; inactive = the rest.

On to `Nc1nc(N)c(N=Nc2ccc(C(=O)O)cc2)c(N)n1`, for which the growth in the assay on NCI-H23 lung was 99.6%; in the assay on NCI-H226 lung it was 108%; in the assay with NCI-H322M lung, 104%; in the assay with HOP-62 NSCLC, 106%; in the assay on NCI-H460 lung, 117%; in the assay with NCI-H522 lung, -5.11% (active). Besides, the growth in the assay with A549/ATCC NSCLC was 51.8%; with 786-0 renal it was 107%; with COLO 205 colon, 117%; with DU-145 prostate it was 111%; in the assay with K-562 leukemia, 108%; with MALME-3M melanoma it was 106%. Besides, the growth is 107% in the assay on MDA-MB-231 breast; 113% in the assay with RXF 393 renal; 107% in the assay with SF-268 CNS; 104% in the assay with SF-295 CNS; 101% in the assay with SF-539 CNS; 30.9% with UACC-257 melanoma. Besides, in the assay with M14 melanoma, the growth was 98.4%.
Consider `Nc1ncnc2[nH]ncc12`, for which the growth with NCI-H23 lung was 17.7%; in the assay on NCI-H226 lung it was 34.8%; in the assay with NCI-H322M lung, 0.523% (active); in the assay on HOP-62 NSCLC it was 20.9%; in the assay on NCI-H460 lung, 12.3%; in the assay on HOP-92 NSCLC it was -21.4% (active). In addition, the growth is 23% in the assay with A549/ATCC NSCLC; 10.8% in the assay on COLO 205 colon; 2.47% (active) in the assay on DU-145 prostate; 13% in the assay on K-562 leukemia; 21.3% in the assay with MALME-3M melanoma; 5.28% (active) in the assay with MDA-MB-231 breast. Further, the growth in the assay on RXF 393 renal was 14.9%; in the assay with SF-268 CNS, 29.9%; in the assay on SF-295 CNS, 21%; with SF-539 CNS, 35.6%; in the assay with UACC-257 melanoma, 16.3%.
Take `CCCCCCCCOC(=O)c1ccccn1`: the growth with NCI-H23 lung was 91.5%; in the assay with NCI-H226 lung it was 104%; in the assay with NCI-H322M lung, 98.9%; in the assay on HOP-62 NSCLC, 93.5%; with NCI-H460 lung, 109%; in the assay with HOP-92 NSCLC it was 107%. Further, the growth was 107% with A549/ATCC NSCLC; 106% in the assay on COLO 205 colon; 102% in the assay on DU-145 prostate; 115% in the assay with K-562 leukemia; 117% with MALME-3M melanoma; 95.2% in the assay with MDA-MB-231 breast. Also, the growth is 116% in the assay on RXF 393 renal; 97.6% in the assay on SF-268 CNS; 133% with SF-295 CNS; 96.9% with SF-539 CNS; 107% in the assay on UACC-257 melanoma.
On to `COC(=O)C(O)c1ccccc1` (stereo unspecified), for which the growth in the assay on NCI-H23 lung is 106%; with NCI-H226 lung, 107%; in the assay on NCI-H322M lung it was 125%; with HOP-62 NSCLC, 105%; in the assay on NCI-H460 lung, 105%; in the assay on HOP-92 NSCLC, 95.6%. For the same molecule, the growth in the assay on A549/ATCC NSCLC was 115%; in the assay on COLO 205 colon it was 111%; with DU-145 prostate, 114%; in the assay with K-562 leukemia it was 101%; in the assay on MALME-3M melanoma, 134%; in the assay on MDA-MB-231 breast it was 91%. Moreover, the growth is 111% in the assay with RXF 393 renal; 102% in the assay with SF-268 CNS; 139% with SF-295 CNS; 98% with SF-539 CNS; 116% in the assay on UACC-257 melanoma; 105% in the assay on M14 melanoma.
In the case of `CN(C)CCN(Cc1ccccc1)c1ccccc1`, the growth is 99.8% with NCI-H23 lung; 109% with NCI-H226 lung; 110% in the assay with NCI-H322M lung; 107% with HOP-62 NSCLC; 104% with NCI-H460 lung; 104% in the assay with NCI-H522 lung. Further, the growth in the assay with A549/ATCC NSCLC was 106%; in the assay with 786-0 renal it was 105%; in the assay on COLO 205 colon it was 118%; in the assay on DU-145 prostate, 120%; with K-562 leukemia, 81.7%; with MALME-3M melanoma, 123%. The growth in the assay with MDA-MB-231 breast was 91.7%; in the assay with RXF 393 renal, 103%; with SF-268 CNS, 114%; in the assay with SF-295 CNS, 110%; in the assay on SF-539 CNS it was 121%; with UACC-257 melanoma it was 126%.
For `OCC1OC(OC2C(O)C(CO)OC2(CO)OC2OC(CO)C(O)C(O)C2O)C(O)C(O)C1O` (stereo unspecified), the growth was 103% in the assay on NCI-H23 lung; 115% with NCI-H226 lung; 120% in the assay with NCI-H322M lung; 98.6% in the assay with HOP-62 NSCLC; 111% in the assay with NCI-H460 lung; 90.3% with HOP-92 NSCLC. Also, the growth in the assay on A549/ATCC NSCLC is 98%; in the assay with COLO 205 colon it was 117%; with DU-145 prostate, 116%; in the assay on K-562 leukemia, 139%; with MALME-3M melanoma, 138%; in the assay on MDA-MB-231 breast, 99.6%. Moreover, the growth was 118% in the assay on RXF 393 renal; 106% in the assay on SF-268 CNS; 131% in the assay on SF-295 CNS; 96.9% with SF-539 CNS; 97.6% with UACC-257 melanoma.
Take `Cc1cc(C(C)(C)C)cc(C)c1Br`: the growth in the assay on NCI-H23 lung is 104%; in the assay on NCI-H226 lung it was 111%; in the assay with NCI-H322M lung, 121%; with HOP-62 NSCLC, 99.8%; with NCI-H460 lung, 103%; in the assay on HOP-92 NSCLC, 75.5%. Further, the growth in the assay with A549/ATCC NSCLC was 109%; in the assay with COLO 205 colon, 112%; in the assay on DU-145 prostate, 121%; in the assay with K-562 leukemia, 111%; in the assay on MALME-3M melanoma, 135%; in the assay on MDA-MB-231 breast it was 108%. The growth was 113% with RXF 393 renal; 102% with SF-268 CNS; 103% with SF-295 CNS; 94.9% with SF-539 CNS; 105% in the assay on UACC-257 melanoma; 98.5% with M14 melanoma.
`O=C1Cc2ccccc2C(=O)O1`: the growth is 107% with NCI-H23 lung; 108% in the assay with NCI-H226 lung; 110% in the assay on NCI-H322M lung; 108% in the assay on HOP-62 NSCLC; 108% in the assay on NCI-H460 lung; 92% in the assay with HOP-92 NSCLC. The growth is 110% in the assay with A549/ATCC NSCLC; 123% in the assay with COLO 205 colon; 129% in the assay with DU-145 prostate; 106% in the assay with K-562 leukemia; 122% with MALME-3M melanoma; 108% with MDA-MB-231 breast. For the same molecule, the growth with RXF 393 renal was 114%; in the assay on SF-268 CNS, 110%; in the assay with SF-295 CNS, 107%; with SF-539 CNS, 103%; with UACC-257 melanoma it was 91.9%; with M14 melanoma it was 98.7%.
For `NCCC(=O)c1ccc(Cl)cc1`, the growth was 99.8% with NCI-H23 lung; 112% in the assay with NCI-H226 lung; 102% with NCI-H322M lung; 91% in the assay with HOP-62 NSCLC; 107% with NCI-H460 lung; 100% in the assay with NCI-H522 lung. The growth with A549/ATCC NSCLC was 111%; in the assay with 786-0 renal, 105%; with COLO 205 colon it was 106%; with DU-145 prostate, 108%; in the assay on K-562 leukemia it was 98.1%; in the assay on MALME-3M melanoma, 109%. In addition, the growth in the assay on MDA-MB-231 breast is 110%; in the assay with RXF 393 renal, 114%; in the assay on SF-268 CNS, 100%; with SF-295 CNS it was 105%; in the assay with SF-539 CNS, 104%; in the assay with UACC-257 melanoma, 101%. Also, in the assay with M14 melanoma, the growth is 102%.
